Assays:
Assay in all cases: PBM binding z-score (relative to random genomic background probes); higher = stronger binding; sequences stand for … in GC…GCGATTGACAGCGTAGAATGAAGG
[1] = test system: FXR:RXRa (NR concentration 270 nM, RXRa partner concentration 90 nM)
Outline: (§1)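 Probes were double-stranded and carried 34-nt variable regions with direct-repeat seeds, single-nucleotide variants, half-site ablations and random human genomic background sequences, printed on custom Agilent 4×180K protein-binding microarrays. Arrays were incubated 1 h with ligand-free nuclear receptor dimers in PBS pH 7.4, 2% milk, 0.02% Triton X-100, 1 mM DTT, 0.2 mg/mL BSA and 0.4 mg/ml salmon testes DNA. Antibodies against each partner (one per run) detected binding, and scanned fluorescence was regression-normalized. Binding z-scores use the random background probes as reference.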

[2] = test system: LXRa:RXRa (NR concentration 270 nM, RXRa partner concentration 90 nM)
Outline: as §1

[3] = test system: LXRa homodimer (NR concentration 270 nM)
Outline: as §1

[4] = test system: LXRb:RXRa (NR concentration 270 nM, RXRa partner concentration 90 nM)
Outline: as §1

[5] = test system: LXRb homodimer (NR concentration 270 nM)
Outline: as §1

[6] = test system: PPARa:RXRa (NR concentration 270 nM, RXRa partner concentration 90 nM)
Outline: as §1

[7] = test system: PPARg:RXRa (NR concentration 180 nM, RXRa partner concentration 90 nM)
Outline: as §1

[8] = test system: PPARg:RXRa 270nM:90nM, anti-RXR (NR concentration 270 nM, RXRa partner concentration 90 nM)
Outline: as §1

[9] = test system: PPARg:RXRa 30nM:10nM, anti-RXR (NR concentration 30 nM, RXRa partner concentration 10 nM)
Outline: as §1

[10] = test system: PPARg:RXRa 90nM:30nM, anti-RXR (NR concentration 90 nM, RXRa partner concentration 30 nM)
Outline: as §1

[11] = test system: PPARg:RXRa DBDmut IVT, anti-RXR (DBD mutation: RXRa K156A/R161A, NR concentration 270 nM, RXRa partner concentration 90 nM)
Outline: as §1

[12] = test system: PPARg:RXRa IVT, anti-PPARg (NR concentration 270 nM, RXRa partner concentration 90 nM)
Outline: as §1

[13] = test system: PPARg DBDmut:RXRa IVT, anti-PPARg (DBD mutation: PPARg1 K132A/R137A, NR concentration 270 nM, RXRa partner concentration 90 nM)
Outline: as §1

[14] = test system: PPARg DBDmut IVT, anti-PPARg (DBD mutation: PPARg1 K132A/R137A, NR concentration 270 nM)
Outline: as §1

[15] = test system: PPARg homodimer (NR concentration 180 nM)
Outline: as §1

[16] = test system: PXR:RXRa (NR concentration 270 nM, RXRa partner concentration 90 nM)
Outline: as §1

[17] = test system: PXR homodimer (NR concentration 270 nM)
Outline: as §1

[18] = test system: RARa:RXR (NR concentration 270 nM, RXRa partner concentration 90 nM)
Outline: as §1

[19] = test system: RARa homodimer (NR concentration 270 nM)
Outline: as §1

[20] = test system: RARb:RXRa (NR concentration 270 nM, RXRa partner concentration 90 nM)
Outline: as §1

Sequence | PBM binding z-score [1] | PBM binding z-score [2] | PBM binding z-score [3] | PBM binding z-score [4] | PBM binding z-score [5] | PBM binding z-score [6] | PBM binding z-score [7] | PBM binding z-score [8] | PBM binding z-score [9] | PBM binding z-score [10] | PBM binding z-score [11] | PBM binding z-score [12] | PBM binding z-score [13] | PBM binding z-score [14] | PBM binding z-score [15] | PBM binding z-score [16] | PBM binding z-score [17] | PBM binding z-score [18] | PBM binding z-score [19] | PBM binding z-score [20]
CCAGACAGGTGAAAGGTATCTCAGTCTGGTACGC | -0.129 | 0.0546 | -0.271 | 0.122 | -0.633 | 2.07 | 3.41 | 4.19 | 1.94 | 4.13 | 2.04 | 1.9 | 0.166 | -0.382 | 0.656 | 0.00827 | -0.341 | 0.664 | -0.422 | 0.68
TCTATTTGGTCAAAGGTCACACACTCGAAATGCG | 6.32 | 5.68 | 4.22 | 5.83 | 3.24 | 6.7 | 10.6 | 9.27 | 9.35 | 10.1 | 3.39 | 6.25 | 3.22 | 2.73 | 5.3 | 5.91 | 1.76 | 7.03 | 3.85 | 5.42
TATGCTAGGTCAACGATGGTCAGCTAATCTGCTA | 3.36 | 4.53 | 2.1 | 2.25 | 0.889 | 3.37 | 2.89 | 2.78 | 0.716 | 1.87 | 2.97 | 3.84 | 1.31 | 1.14 | 1.14 | 1.77 | -0.438 | 2.6 | -0.282 | 3.96
GCTAGTTGCTCAGTAAAAGGTCACACACCGGTCG | 3.27 | 4.03 | 4.51 | 4.02 | 0.393 | 4.42 | 2.23 | 3.52 | 1.06 | 2.88 | 0.44 | 1.7 | -0.262 | 0.0665 | 2.95 | 4.84 | 0.686 | 5.72 | 1.56 | 4.1
TCTAGTTGGTAACGGAGGTCACACACGACGGGTA | 2.77 | 3.39 | 3.31 | 3.27 | 0.826 | 3.7 | 2.37 | 3.33 | 3.38 | 3.55 | 1.63 | 2.76 | 0.969 | 0.885 | 2.11 | 3.99 | 1.46 | 4.04 | 1.83 | 3.27
CAAACTAGGTCACAGAGGTCAAAATCCGTGCGTA | 7.3 | 6.21 | 6.61 | 6.41 | 2.18 | 6.58 | 10 | 7.86 | 6.44 | 7.9 | 8.53 | 9.12 | 3.39 | 4.84 | 4.55 | 6.48 | 10.3 | 6.58 | 2.93 | 5.11
ACTATTAGTTGAGACGAGGACAACCGATAGGTTG | 0.431 | 0.148 | 0.167 | -0.324 | 0.49 | -0.169 | 0.659 | -0.132 | 0.0741 | 0.0272 | 0.000503 | 0.208 | 0.291 | 0.661 | 0.842 | 0.431 | 0.155 | 1.33 | 0.918 | 0.366
GCGACTGGGGCATCAGCAGGTTACCATGACTTAA | -0.337 | -0.256 | -0.454 | 0.309 | -1.08 | 0.903 | 0.918 | 0.462 | -0.743 | -0.0721 | 3.94 | 2.97 | -0.844 | -0.497 | -0.0201 | -0.489 | -0.454 | -0.00016 | -0.803 | 0.805
CAAGACAGGTGAAAGGTAACTCAGTCTGGTACGC | 1.04 | 1.14 | -0.209 | 0.929 | 0.289 | 3.73 | 5.4 | 5.94 | 4.14 | 6.08 | 1.61 | 2.88 | 0.223 | 0.183 | 0.995 | 1.09 | 0.0379 | 1.92 | 0.108 | 1.57
TCTGGCAGGCCAGAGGGTCACTCAAGAGGTACGG | 1.24 | 1.09 | -0.32 | 1.08 | -0.89 | 2.4 | 0.868 | 1.48 | 0.732 | 1.23 | 0.0912 | 0.182 | -0.722 | -0.915 | 0.353 | 1.59 | -0.371 | 2 | -0.717 | 2.31
GCATATCGGTAATACAAGGTGAAAGTCCGATTGT | 0.694 | 0.4 | 0.294 | 0.243 | -0.333 | 0.84 | 0.415 | 0.8 | 0.385 | 0.634 | 0.472 | 0.945 | 0.308 | 0.208 | 0.544 | 0.155 | 0.188 | 0.793 | 0.00157 | 0.541
TCATATGGGTAAATGCTAGGTGAAAGTCCGATCT | 0.03 | 0.212 | 0.0774 | 0.31 | -0.359 | 0.897 | 0.667 | 1.71 | 2.1 | 1.91 | 2.91 | 2.07 | 0.703 | 0.469 | -0.0354 | 0.217 | -0.0586 | 0.519 | -0.166 | 0.208
ATCTCTAGGTAAAGTTCAGTGAGAGATCGATAGA | 1.25 | 1.82 | 1.42 | 0.981 | 0.57 | 2.42 | 3.37 | 3.95 | 2.06 | 3.46 | 2.11 | 2.62 | 1.04 | 0.672 | 1.57 | 1.77 | 1.52 | 1.01 | 0.975 | 2.58
TCTGTTAGGTCAGTTGGTCAGCTAACGAGCTGCC | 2.18 | 1.74 | 0.264 | 1.37 | 2.71 | 1.99 | 0.27 | 2.47 | 3.02 | 2.76 | 2.15 | 3.2 | 2.86 | 2.08 | 1.91 | 0.988 | 0.313 | 1.29 | 0.814 | 3.71
CCCAGTTGGTCAGGAGGTCACACACCGGATATGA | 3.51 | 3.58 | 1.99 | 3.58 | 0.535 | 4.21 | 3.56 | 3.79 | 1.07 | 3 | 0.556 | 3.46 | -0.0435 | -0.356 | 2.74 | 3.97 | 1.3 | 4.22 | 1.81 | 3.79
TCGAGTAGGTTAGTCGGGGCAGTCAGCCAACATA | 0.0181 | -0.31 | -0.676 | 0.0169 | -0.869 | 0.556 | -0.388 | 0.946 | 0.987 | 0.955 | 2.19 | 1.95 | -0.923 | -0.0532 | -0.451 | -0.323 | -0.507 | 0.0728 | -0.469 | 0.59
GCTTGTAGATCAAGGTTCAGAAAGACTAAGCTAA | -0.0392 | 0.122 | 0.0153 | 0.103 | -0.768 | 2.44 | 4.87 | 5.28 | 3.39 | 5.82 | 1.07 | 1.53 | 0.321 | -0.08 | -0.171 | 0.124 | -0.087 | 0.533 | -0.997 | 0.339
CGAGCTAGGTCATCCAGGACAGTGAATACATTGA | 4.29 | 2.49 | 0.492 | 1.96 | 0.0673 | 3.54 | 2.6 | 2.25 | 0.528 | 1.35 | 3.44 | 3.06 | 0.0496 | -0.51 | 1.51 | 1.88 | 0.935 | 2.15 | 0.298 | 3.85
CGTACAAGGTCAATGCTAGGTCAGTGAAAGCATT | 7.34 | 6 | 2.7 | 4.55 | 1.54 | 5.5 | 5.12 | 5.6 | 2.08 | 4.22 | 4.05 | 4.92 | 0.909 | 0.378 | 5.84 | 5.07 | 2.03 | 6.46 | 2.18 | 5.33

— the supplement of paper PMC6555819
